From paper PMC11006913 come the findings set out here.

Chain of MSX2 (Homo sapiens, UniProt P35548 130-214, F161Y) (P35548 130-214 F161Y): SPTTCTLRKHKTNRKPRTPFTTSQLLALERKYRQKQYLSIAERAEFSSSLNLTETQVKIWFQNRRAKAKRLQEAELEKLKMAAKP

The target in one assay is MSX2 (Homo sapiens, UniProt P35548 130-214). Put plainly: PBM; 200 nM protein, PBS. The following applies: dsDNA, one strand shown.
Chain of MSX2 (Homo sapiens, UniProt P35548 130-214) (P35548 130-214): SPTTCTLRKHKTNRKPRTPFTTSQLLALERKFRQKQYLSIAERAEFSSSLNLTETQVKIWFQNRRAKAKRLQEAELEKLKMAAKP
With GATGTTTA, the binding signal was 10.9 upbm affinity estimate (log intensity, higher = more binding, comparable within an allelic series).
Regarding CGACAATA, the binding signal was 11 upbm affinity estimate (log intensity, higher = more binding, comparable within an allelic series).
Regarding GAGCCGAC, the binding signal was 9.46 upbm affinity estimate (log intensity, higher = more binding, comparable within an allelic series).
On the same count and under the same terms, then GACCTCCC, with 9.46 upbm affinity estimate (log intensity, higher = more binding, comparable within an allelic series); and AAATATTT, with 11.1 upbm affinity estimate (log intensity, higher = more binding, comparable within an allelic series).
Still for that read-out and setting: then GAACACCC, with 9.63 upbm affinity estimate (log intensity, higher = more binding, comparable within an allelic series).
As to ATTAACAC, the binding signal was 12.1 upbm affinity estimate (log intensity, higher = more binding, comparable within an allelic series).
Take AGCGCCGG: the binding signal is 9.53 upbm affinity estimate (log intensity, higher = more binding, comparable within an allelic series).
For the sequence CCTGTGCC, the binding signal was 9.41 upbm affinity estimate (log intensity, higher = more binding, comparable within an allelic series).
Still for that read-out and setting: in the case of GAGGAAGC it was 9.52 upbm affinity estimate (log intensity, higher = more binding, comparable within an allelic series); in that of GAAGCAGC, 9.57 upbm affinity estimate (log intensity, higher = more binding, comparable within an allelic series); in that of ATACATAA, 11.6 upbm affinity estimate (log intensity, higher = more binding, comparable within an allelic series).
Consider CCCTAGCG, for which the binding signal is 9.29 upbm affinity estimate (log intensity, higher = more binding, comparable within an allelic series).

In another assay the target is VAX1 (Homo sapiens, UniProt Q5SQQ9 86-172). Put plainly: PBM; 200 nM protein, PBS. The conditions noted are these: dsDNA, one strand shown.
Chain of VAX1 (Homo sapiens, UniProt Q5SQQ9 86-172) (Q5SQQ9 86-172): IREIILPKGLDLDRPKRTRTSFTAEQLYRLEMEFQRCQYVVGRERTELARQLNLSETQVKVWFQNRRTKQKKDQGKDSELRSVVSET
As for GGCCAGCA, the binding signal was 7.05 upbm affinity estimate (log intensity, higher = more binding, comparable within an allelic series).
On the same count and under the same terms, in the case of TCCGCGGA it was 7.16 upbm affinity estimate (log intensity, higher = more binding, comparable within an allelic series).
Still for that read-out and setting: then GAGCCGAC, with 7.12 upbm affinity estimate (log intensity, higher = more binding, comparable within an allelic series); and GAAGCAGC, with 7.06 upbm affinity estimate (log intensity, higher = more binding, comparable within an allelic series).
On the same count and under the same terms, in the case of CCCTAGCG it was 6.79 upbm affinity estimate (log intensity, higher = more binding, comparable within an allelic series).

Another assay concerns the target MSX2 (Homo sapiens, UniProt P35548 130-214, F161Y). The assay can be described thus: PBM; 200 nM protein, PBS. The conditions noted are these: dsDNA, one strand shown.
In the case of CGCTCAGC, the binding signal was 9.59 upbm affinity estimate (log intensity, higher = more binding, comparable within an allelic series).
In the case of CATACTAA, the binding signal was 10.6 upbm affinity estimate (log intensity, higher = more binding, comparable within an allelic series).
Still for that read-out and setting: then GAGGTGGC, with 9.41 upbm affinity estimate (log intensity, higher = more binding, comparable within an allelic series); and CCCCTACG, with 9.63 upbm affinity estimate (log intensity, higher = more binding, comparable within an allelic series); and CCACTGGC, with 9.68 upbm affinity estimate (log intensity, higher = more binding, comparable within an allelic series).
For GCCAGGAC, the binding signal was 9.76 upbm affinity estimate (log intensity, higher = more binding, comparable within an allelic series).
On the same count and under the same terms, then AGGGGCCG, with 9.42 upbm affinity estimate (log intensity, higher = more binding, comparable within an allelic series); and GCTCCAGC, with 9.5 upbm affinity estimate (log intensity, higher = more binding, comparable within an allelic series); and AATTTTTA, with 11.6 upbm affinity estimate (log intensity, higher = more binding, comparable within an allelic series).
AGCTATTA: the binding signal is 11.9 upbm affinity estimate (log intensity, higher = more binding, comparable within an allelic series).
Still for that read-out and setting: in the case of GGCCAGCA it was 9.57 upbm affinity estimate (log intensity, higher = more binding, comparable within an allelic series); in that of ATGGAAAT, 10.6 upbm affinity estimate (log intensity, higher = more binding, comparable within an allelic series).
Still for that read-out and setting: then CCTACGGC, with 9.63 upbm affinity estimate (log intensity, higher = more binding, comparable within an allelic series).
On to AGCGGGGC, for which the binding signal is 9.55 upbm affinity estimate (log intensity, higher = more binding, comparable within an allelic series).
CCTGAGCC: the binding signal is 9.53 upbm affinity estimate (log intensity, higher = more binding, comparable within an allelic series).
Same read-out and setting: in the case of CAGGGCCA it was 9.56 upbm affinity estimate (log intensity, higher = more binding, comparable within an allelic series); in that of AGGCGTGA, 9.36 upbm affinity estimate (log intensity, higher = more binding, comparable within an allelic series).
The same measure, in the same setting: then TCCGCGGA, with 9.53 upbm affinity estimate (log intensity, higher = more binding, comparable within an allelic series); and GATGTTTA, with 10.8 upbm affinity estimate (log intensity, higher = more binding, comparable within an allelic series).
The same measure, in the same setting: in the case of CGACAATA it was 10.9 upbm affinity estimate (log intensity, higher = more binding, comparable within an allelic series).
With GAGCCGAC, the binding signal was 9.31 upbm affinity estimate (log intensity, higher = more binding, comparable within an allelic series).
On the same count and under the same terms, in the case of GACCTCCC it was 9.44 upbm affinity estimate (log intensity, higher = more binding, comparable within an allelic series); in that of AAATATTT, 11 upbm affinity estimate (log intensity, higher = more binding, comparable within an allelic series).
Still for that read-out and setting: then GAACACCC, with 9.59 upbm affinity estimate (log intensity, higher = more binding, comparable within an allelic series).
Same read-out and setting: in the case of ATTAACAC it was 11.8 upbm affinity estimate (log intensity, higher = more binding, comparable within an allelic series).
As to AGCGCCGG, the binding signal is 9.52 upbm affinity estimate (log intensity, higher = more binding, comparable within an allelic series).
Same read-out and setting: in the case of CCTGTGCC it was 9.42 upbm affinity estimate (log intensity, higher = more binding, comparable within an allelic series); in that of GAGGAAGC, 9.52 upbm affinity estimate (log intensity, higher = more binding, comparable within an allelic series); in that of GAAGCAGC, 9.57 upbm affinity estimate (log intensity, higher = more binding, comparable within an allelic series).
As to ATACATAA, the binding signal was 11.4 upbm affinity estimate (log intensity, higher = more binding, comparable within an allelic series).
Same read-out and setting: in the case of CCCTAGCG it was 9.37 upbm affinity estimate (log intensity, higher = more binding, comparable within an allelic series).

The target in a further assay is VAX1 (Homo sapiens, UniProt Q5SQQ9 86-172, T142I). Put plainly: PBM; 200 nM protein, PBS. The conditions noted are these: dsDNA, one strand shown.
Chain of VAX1 (Homo sapiens, UniProt Q5SQQ9 86-172, T142I) (Q5SQQ9 86-172 T142I): as the sequence (Q5SQQ9 86-172) above, with T57I counted along it
Turning to GGCCAGCA, the binding signal is 7.11 upbm affinity estimate (log intensity, higher = more binding, comparable within an allelic series).
Same read-out and setting: in the case of TCCGCGGA it was 7.5 upbm affinity estimate (log intensity, higher = more binding, comparable within an allelic series); in that of GAGCCGAC, 7.21 upbm affinity estimate (log intensity, higher = more binding, comparable within an allelic series).
Still for that read-out and setting: in the case of GAAGCAGC it was 7.19 upbm affinity estimate (log intensity, higher = more binding, comparable within an allelic series); in that of CCCTAGCG, 7.2 upbm affinity estimate (log intensity, higher = more binding, comparable within an allelic series).

The next assay deals with VAX1 (Homo sapiens, UniProt Q5SQQ9 86-172, K157R). The assay can be described thus: PBM; 200 nM protein, PBS. The conditions noted are these: dsDNA, one strand shown.
Chain of VAX1 (Homo sapiens, UniProt Q5SQQ9 86-172, K157R) (Q5SQQ9 86-172 K157R): as the sequence (Q5SQQ9 86-172) above, with K72R counted along it
Regarding GGCCAGCA, the binding signal was 7.17 upbm affinity estimate (log intensity, higher = more binding, comparable within an allelic series).
The same measure, in the same setting: in the case of TCCGCGGA it was 7.45 upbm affinity estimate (log intensity, higher = more binding, comparable within an allelic series); in that of GAGCCGAC, 7.3 upbm affinity estimate (log intensity, higher = more binding, comparable within an allelic series); in that of GAAGCAGC, 6.96 upbm affinity estimate (log intensity, higher = more binding, comparable within an allelic series).
Same read-out and setting: then CCCTAGCG, with 6.92 upbm affinity estimate (log intensity, higher = more binding, comparable within an allelic series).
